Experimental data from the supplement of paper PMC11732987, “Enantioselective OTUD7B fragment discovery through chemoproteomics screening and high-throughput optimisation” (Communications Chemistry, 2025).

Columns and labels:
Assay in all cases: log2 ratio of Biotin-Ahx-Ub-VS probe labelling (fragment/DMSO); higher = less target engagement (more negative = stronger competition), active = hit call of the paper (q ≤ 0.05, log2 ratio ≤ -1)
Settings in all cases: compound concentration: 200 uM; treatment time: 3 h
USP9X = USP9X (UniProt Q93008)
Summary of the method: (§1)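 Using Biotin-Ahx-Ub-VS at 0.5 µM final for 1 h, DUBs were labelled in HEK293T lysate (495 µg per sample) that had first been treated in triplicate with fragment at 200 µM or vehicle for 3 h. NeutrAvidin enrichment, LysC and trypsin digestion and diaPASEF LC-MS/MS followed. Spectronaut label-free quantities were global-median-normalised. Values are average log2 fragment/vehicle ratios by unpaired t-test, using proteins with ≥2 unique peptides.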

UniProt O00487 = molecular target: UniProt O00487
Sequence of UniProt O00487 (O00487 whole entry): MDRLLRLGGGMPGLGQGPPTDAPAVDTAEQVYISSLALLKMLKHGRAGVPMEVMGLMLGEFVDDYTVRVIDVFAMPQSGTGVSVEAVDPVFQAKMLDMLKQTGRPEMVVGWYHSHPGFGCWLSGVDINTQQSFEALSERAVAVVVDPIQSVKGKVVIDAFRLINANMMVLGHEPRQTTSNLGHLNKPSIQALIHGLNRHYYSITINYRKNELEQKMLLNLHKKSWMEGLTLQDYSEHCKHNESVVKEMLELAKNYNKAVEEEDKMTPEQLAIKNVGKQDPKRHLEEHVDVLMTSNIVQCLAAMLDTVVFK
Summary of the method: as §1

UniProt O00507 = molecular target: UniProt O00507
Sequence of UniProt O00507 (O00507 whole entry): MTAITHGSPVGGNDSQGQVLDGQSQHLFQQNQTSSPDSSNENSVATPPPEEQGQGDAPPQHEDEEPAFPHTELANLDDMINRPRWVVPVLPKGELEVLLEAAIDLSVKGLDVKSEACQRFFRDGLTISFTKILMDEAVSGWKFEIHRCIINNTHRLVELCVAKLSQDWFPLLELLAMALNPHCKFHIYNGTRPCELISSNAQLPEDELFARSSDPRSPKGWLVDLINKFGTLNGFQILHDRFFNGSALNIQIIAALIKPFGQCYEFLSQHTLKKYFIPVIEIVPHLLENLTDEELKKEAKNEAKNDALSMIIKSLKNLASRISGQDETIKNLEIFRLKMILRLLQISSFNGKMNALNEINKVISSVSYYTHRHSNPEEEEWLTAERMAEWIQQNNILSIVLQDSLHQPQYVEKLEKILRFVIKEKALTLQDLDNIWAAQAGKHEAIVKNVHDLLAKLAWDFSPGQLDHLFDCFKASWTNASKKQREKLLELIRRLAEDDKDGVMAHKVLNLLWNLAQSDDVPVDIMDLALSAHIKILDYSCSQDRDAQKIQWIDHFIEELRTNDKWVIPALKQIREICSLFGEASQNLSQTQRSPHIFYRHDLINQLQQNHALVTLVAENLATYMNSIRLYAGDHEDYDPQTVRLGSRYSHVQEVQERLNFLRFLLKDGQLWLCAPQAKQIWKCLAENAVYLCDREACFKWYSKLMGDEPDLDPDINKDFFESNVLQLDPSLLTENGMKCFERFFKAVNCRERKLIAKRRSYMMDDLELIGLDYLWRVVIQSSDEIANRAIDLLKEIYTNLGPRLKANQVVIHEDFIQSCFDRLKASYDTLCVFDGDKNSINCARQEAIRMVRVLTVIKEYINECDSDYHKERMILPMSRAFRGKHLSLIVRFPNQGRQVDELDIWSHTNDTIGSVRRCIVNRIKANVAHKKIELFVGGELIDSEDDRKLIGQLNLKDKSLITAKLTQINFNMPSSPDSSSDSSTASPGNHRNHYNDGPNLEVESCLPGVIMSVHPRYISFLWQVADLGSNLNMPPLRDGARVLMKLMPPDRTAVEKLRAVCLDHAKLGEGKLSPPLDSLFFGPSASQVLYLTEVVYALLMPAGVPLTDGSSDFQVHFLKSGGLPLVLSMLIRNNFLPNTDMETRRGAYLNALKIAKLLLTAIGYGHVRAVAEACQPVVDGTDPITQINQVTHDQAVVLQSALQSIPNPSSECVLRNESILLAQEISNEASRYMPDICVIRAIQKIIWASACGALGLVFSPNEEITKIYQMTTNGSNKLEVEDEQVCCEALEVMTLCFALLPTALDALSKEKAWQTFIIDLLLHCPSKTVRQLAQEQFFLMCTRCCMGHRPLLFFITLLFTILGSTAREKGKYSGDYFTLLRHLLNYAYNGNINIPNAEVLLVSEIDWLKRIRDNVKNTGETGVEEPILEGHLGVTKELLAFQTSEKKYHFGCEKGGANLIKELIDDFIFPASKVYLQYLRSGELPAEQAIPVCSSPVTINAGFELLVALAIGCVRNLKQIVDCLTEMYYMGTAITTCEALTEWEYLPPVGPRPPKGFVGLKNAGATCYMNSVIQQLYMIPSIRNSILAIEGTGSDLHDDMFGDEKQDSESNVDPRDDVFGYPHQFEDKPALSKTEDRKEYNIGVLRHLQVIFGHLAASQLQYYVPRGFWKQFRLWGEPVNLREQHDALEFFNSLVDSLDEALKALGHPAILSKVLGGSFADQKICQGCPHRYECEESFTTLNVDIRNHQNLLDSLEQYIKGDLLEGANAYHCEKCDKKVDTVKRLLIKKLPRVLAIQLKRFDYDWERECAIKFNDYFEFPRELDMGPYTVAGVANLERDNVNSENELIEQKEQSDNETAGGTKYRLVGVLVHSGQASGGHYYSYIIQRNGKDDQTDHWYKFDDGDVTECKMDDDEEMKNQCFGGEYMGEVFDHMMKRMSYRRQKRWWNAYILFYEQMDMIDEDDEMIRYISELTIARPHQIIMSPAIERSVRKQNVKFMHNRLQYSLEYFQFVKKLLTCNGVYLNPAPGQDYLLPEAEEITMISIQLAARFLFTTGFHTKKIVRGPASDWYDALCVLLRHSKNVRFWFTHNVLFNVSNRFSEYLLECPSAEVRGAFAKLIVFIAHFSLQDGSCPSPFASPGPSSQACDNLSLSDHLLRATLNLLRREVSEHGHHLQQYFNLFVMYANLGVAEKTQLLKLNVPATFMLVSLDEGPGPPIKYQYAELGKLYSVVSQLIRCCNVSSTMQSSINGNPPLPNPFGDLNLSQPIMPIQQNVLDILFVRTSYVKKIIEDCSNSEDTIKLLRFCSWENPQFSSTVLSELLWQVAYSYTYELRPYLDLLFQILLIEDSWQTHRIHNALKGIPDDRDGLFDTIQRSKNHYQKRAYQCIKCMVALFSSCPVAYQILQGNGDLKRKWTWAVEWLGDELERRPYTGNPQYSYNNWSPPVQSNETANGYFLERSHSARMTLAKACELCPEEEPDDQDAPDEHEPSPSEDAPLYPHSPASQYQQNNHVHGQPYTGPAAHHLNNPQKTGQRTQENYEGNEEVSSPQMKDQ
Summary of the method: as §1

UniProt P51784 = molecular target: UniProt P51784
Sequence of UniProt P51784 (P51784 whole entry): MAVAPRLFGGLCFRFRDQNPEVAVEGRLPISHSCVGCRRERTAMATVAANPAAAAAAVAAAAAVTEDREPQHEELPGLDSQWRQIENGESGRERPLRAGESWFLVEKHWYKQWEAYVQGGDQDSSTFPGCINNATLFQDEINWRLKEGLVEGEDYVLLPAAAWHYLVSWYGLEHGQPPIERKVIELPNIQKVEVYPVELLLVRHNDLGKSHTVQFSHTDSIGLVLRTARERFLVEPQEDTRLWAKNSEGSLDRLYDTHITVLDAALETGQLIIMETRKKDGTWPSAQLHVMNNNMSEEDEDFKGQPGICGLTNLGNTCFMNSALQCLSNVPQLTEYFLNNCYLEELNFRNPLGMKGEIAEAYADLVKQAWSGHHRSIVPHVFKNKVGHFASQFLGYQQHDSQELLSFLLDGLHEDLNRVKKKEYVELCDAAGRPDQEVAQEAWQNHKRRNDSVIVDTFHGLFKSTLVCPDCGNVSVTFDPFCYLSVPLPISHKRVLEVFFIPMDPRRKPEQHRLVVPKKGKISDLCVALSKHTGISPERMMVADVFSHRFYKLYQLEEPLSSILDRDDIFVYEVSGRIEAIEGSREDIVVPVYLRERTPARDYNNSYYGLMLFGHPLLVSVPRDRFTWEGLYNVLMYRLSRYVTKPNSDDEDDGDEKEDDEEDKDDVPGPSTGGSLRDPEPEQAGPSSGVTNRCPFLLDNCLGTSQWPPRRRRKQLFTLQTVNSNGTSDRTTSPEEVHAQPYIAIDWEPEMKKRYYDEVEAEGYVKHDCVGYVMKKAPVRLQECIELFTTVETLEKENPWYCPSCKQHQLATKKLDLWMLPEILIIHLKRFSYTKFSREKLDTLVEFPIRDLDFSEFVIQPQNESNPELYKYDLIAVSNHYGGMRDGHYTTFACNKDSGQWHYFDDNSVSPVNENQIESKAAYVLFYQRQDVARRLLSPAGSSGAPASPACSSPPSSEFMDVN
Summary of the method: as §1

UniProt Q5T2D3 = molecular target: T1, UniProt Q5T2D3
T1 sequence (whole entry): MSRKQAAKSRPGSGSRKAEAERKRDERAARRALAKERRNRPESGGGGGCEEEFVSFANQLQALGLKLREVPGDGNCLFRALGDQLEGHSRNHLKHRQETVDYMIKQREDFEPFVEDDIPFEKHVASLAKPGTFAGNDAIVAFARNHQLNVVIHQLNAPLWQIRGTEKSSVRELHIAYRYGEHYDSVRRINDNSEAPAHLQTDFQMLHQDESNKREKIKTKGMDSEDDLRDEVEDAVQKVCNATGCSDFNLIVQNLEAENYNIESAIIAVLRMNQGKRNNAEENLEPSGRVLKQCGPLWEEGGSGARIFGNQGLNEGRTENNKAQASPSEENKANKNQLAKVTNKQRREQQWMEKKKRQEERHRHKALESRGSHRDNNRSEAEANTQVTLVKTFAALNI
Summary of the method: as §1

UniProt Q8TE49 = molecular target: T2, UniProt Q8TE49
T2 sequence (whole entry): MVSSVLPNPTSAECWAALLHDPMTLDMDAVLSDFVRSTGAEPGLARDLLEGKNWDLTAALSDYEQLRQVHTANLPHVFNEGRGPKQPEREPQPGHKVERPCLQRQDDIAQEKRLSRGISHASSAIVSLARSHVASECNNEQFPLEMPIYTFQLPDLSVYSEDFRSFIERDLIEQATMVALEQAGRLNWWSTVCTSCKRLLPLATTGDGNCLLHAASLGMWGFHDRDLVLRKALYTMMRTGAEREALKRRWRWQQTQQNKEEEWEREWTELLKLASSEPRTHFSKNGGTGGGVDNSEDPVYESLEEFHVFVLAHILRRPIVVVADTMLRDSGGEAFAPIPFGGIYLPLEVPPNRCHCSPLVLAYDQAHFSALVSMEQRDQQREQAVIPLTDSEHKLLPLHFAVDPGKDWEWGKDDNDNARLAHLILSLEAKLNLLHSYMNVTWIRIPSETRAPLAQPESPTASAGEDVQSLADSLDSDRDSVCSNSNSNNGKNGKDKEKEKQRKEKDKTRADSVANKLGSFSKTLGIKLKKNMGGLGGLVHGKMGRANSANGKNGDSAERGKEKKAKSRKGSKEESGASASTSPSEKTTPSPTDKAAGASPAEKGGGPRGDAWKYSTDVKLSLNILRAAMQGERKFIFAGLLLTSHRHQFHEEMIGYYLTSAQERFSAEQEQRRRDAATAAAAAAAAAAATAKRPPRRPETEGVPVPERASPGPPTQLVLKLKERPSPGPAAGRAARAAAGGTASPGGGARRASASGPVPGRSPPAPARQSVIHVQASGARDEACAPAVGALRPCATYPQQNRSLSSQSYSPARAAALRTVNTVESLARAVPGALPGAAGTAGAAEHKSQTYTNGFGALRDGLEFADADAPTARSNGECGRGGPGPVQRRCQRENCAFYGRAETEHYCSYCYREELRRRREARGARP
Summary of the method: as §1

UniProt Q9P2H5 = molecular target: T3, UniProt Q9P2H5
T3 sequence (whole entry): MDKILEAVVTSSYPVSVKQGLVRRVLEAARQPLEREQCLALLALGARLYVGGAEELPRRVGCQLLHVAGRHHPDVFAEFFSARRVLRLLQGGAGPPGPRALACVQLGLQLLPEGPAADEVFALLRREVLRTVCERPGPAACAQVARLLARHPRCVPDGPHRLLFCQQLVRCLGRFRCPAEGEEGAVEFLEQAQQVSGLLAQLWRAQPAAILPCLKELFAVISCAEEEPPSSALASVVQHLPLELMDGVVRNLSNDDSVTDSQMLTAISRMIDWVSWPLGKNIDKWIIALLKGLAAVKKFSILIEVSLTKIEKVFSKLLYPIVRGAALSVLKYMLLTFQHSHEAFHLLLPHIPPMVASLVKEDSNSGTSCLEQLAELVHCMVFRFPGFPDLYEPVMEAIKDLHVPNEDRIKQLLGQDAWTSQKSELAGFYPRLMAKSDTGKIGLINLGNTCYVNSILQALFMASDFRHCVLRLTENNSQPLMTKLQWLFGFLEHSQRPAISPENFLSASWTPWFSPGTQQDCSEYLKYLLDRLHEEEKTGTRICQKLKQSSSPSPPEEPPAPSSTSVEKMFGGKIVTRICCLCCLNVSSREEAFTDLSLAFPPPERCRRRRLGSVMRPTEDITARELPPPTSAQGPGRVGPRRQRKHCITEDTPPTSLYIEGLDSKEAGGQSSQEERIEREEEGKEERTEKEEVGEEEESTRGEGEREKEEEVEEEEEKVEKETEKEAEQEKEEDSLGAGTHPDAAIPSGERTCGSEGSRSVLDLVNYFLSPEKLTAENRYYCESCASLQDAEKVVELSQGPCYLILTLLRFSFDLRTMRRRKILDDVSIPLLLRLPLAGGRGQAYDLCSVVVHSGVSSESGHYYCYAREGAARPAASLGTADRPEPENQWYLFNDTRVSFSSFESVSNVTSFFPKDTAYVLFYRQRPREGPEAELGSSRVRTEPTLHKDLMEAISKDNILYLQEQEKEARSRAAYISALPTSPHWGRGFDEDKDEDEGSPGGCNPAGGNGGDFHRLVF
Summary of the method: as §1

UniProt Q9UGI0 = molecular target: T4, UniProt Q9UGI0
T4 sequence (whole entry): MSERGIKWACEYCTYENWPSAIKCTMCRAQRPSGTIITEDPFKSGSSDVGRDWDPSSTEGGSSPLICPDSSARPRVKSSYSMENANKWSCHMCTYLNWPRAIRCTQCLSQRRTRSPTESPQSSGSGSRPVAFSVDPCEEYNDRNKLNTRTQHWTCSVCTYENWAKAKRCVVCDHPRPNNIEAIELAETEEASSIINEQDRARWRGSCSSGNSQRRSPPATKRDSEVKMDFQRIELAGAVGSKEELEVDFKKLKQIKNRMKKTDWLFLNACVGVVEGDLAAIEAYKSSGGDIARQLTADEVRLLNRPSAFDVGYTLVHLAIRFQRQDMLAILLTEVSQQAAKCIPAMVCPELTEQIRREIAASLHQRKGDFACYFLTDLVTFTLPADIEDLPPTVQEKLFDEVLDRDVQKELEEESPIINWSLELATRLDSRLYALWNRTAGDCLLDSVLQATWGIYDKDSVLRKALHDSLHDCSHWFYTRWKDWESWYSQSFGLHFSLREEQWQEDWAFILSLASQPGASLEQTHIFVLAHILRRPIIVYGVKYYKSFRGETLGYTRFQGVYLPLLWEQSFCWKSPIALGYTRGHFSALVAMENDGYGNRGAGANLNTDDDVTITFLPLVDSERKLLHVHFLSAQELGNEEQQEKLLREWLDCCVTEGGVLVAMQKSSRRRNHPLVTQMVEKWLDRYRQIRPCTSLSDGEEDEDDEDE
Summary of the method: as §1

YOD1 = molecular target: T5, YOD1 (UniProt Q5VVQ6)
T5 sequence (whole entry): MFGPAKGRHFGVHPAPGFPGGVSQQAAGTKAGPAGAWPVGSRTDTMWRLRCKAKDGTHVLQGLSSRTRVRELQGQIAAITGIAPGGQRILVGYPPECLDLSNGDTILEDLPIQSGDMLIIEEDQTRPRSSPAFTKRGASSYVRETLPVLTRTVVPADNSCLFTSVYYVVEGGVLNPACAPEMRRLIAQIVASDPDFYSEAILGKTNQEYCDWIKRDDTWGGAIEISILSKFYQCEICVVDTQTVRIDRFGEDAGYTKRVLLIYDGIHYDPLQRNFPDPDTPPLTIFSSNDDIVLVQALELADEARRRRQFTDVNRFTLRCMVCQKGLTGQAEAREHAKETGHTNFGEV
Summary of the method: as §1

Measured: log2 ratio of Biotin-Ahx-Ub-VS probe labelling

O=C(CCl)NC1(c2ccc3c(c2)OCCO3)CCCC1
inactive: USP9X -0.378 | UniProt O00487 -0.176 | UniProt O00507 -0.152 | UniProt P51784 -0.000106 | UniProt Q5T2D3 -0.339 | UniProt Q8TE49 -0.447 | UniProt Q9P2H5 -0.3 | UniProt Q9UGI0 -0.26 | YOD1 -0.199
